Test results: PubChem BioAssay (EPA / NIEHS)
Activity calls are given as the source filed them. How the source made its calls: active means hit-call score of the fitted dose curve at least 0.9, where 1 is the maximum; inactive means score below 0.9.

Read-out: Glutamate-cysteine ligase catalytic (GCLC), GCLC (gene 2729)
Assay: LTEA_HepaRG_GCLC: Life Technologies and Expression Analysis (LTEA) Assay for Glutamate-cysteine ligase catalytic (GCLC) using HepaRG (AID 2283498)
Details: mRNA level, 48 h; actives raise or lower the signal
Outline: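 Differentiated human HepaRG cells, plated 48 h then switched to serum-free induction medium, were exposed in duplicate for 48 h to 8 half-log concentrations topping at 100 uM in 0.5% DMSO. GCLC mRNA was quantified by qRT-PCR against ACTB, GAPDH and POLR2A.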

Compound | outcome | AC50
c1ccc2n[nH]nc2c1 | inactive | –
Cc1oc2c(NC(=O)c3c(Cl)cccc3Cl)cccc2c1C(C)(C)O | – | 68.7 µM (active)
Cc1cc(F)ccc1-c1cc(N2CC[C@@H](O)[C@H]2CO)ncc1N(C)C(=O)C(C)(C)c1cc(C(F)(F)F)cc(C(F)(F)F)c1 | – | 75.4 µM (active)
CC(C)(c1cc(Br)c(O)c(Br)c1)c1cc(Br)c(O)c(Br)c1 | – | 78 µM (active)
CN1C(=O)N(c2ccccc2Br)Cc2cnc(Nc3ccc4c(c3)OCC(CO)O4)nc21 (stereo unspecified) | – | 65.8 µM (active)
CCOC(=O)O[C@H](C)OC(=O)c1ccc2c(c1)cc(C(=O)NC1CCN(C(C)C)CC1)n2Cc1cc(-c2ccc(Cl)s2)on1 | inactive | –
CCCCCCCCOC(=O)c1cc(O)c(O)c(O)c1 | inactive | –
CN(C)c1ccc(C(=C2C=CC(=[N+](C)C)C=C2)c2ccc(N(C)C)cc2)cc1 | – | 20.1 µM (active)
COc1ccc2cc(S(=O)(=O)N[C@H](CC(=O)N[C@H](Cc3ccc(CN4[C@H](C)CCC[C@@H]4C)cc3)C(=O)N(C)C(C)C)c3ccc4c(c3)OCO4)ccc2c1 | – | 56.4 µM (active)
CCN(Cc1cccc(S(=O)(=O)O)c1)c1ccc(C(=C2C=CC(=[N+](CC)Cc3cccc(S(=O)(=O)O)c3)C=C2)c2ccccc2S(=O)(=O)[O-])cc1 | inactive | –
Oc1ccc2ccccc2c1 | inactive | –
Clc1cc(Cl)c2c(c1)N=C1CCCCCN1C2 | inactive | –
CC(C)(O)c1ccc(CNC(=O)c2cccnc2Oc2ccc3nonc3c2)cc1 | inactive | –
O=C(O)Cn1c(=O)n(Cc2ccc(Br)cc2F)c(=O)c2ccc(Cl)cc21 | inactive | –
CC/C(=C(/CC)c1ccc(O)cc1)c1ccc(O)cc1 | – | 78.7 µM (active)
COc1cc(C(=O)NC2CCN(C)CC2)ccc1Nc1ncc2c(n1)N(C1CCCC1)CC(F)(F)C(=O)N2C | – | 21.3 µM (active)
CCN(CC)C(=O)c1cc(S(=O)(=O)Cc2ccccc2)c(N2CCC(c3ccccc3)CC2)cc1N(CC)CCN(C)C | – | 30.7 µM (active)
CC[C@@H]1C[C@H](N(Cc2cc(C(F)(F)F)cc(C(F)(F)F)c2)C(C)=O)c2cc(C(F)(F)F)ccc2N1C(=O)OC(C)C | inactive | –
c1ccc2ccccc2c1 | inactive | –

Compound | outcome | AC50
CCCCCCCCCCCO | inactive | –
Cc1ccc(C(C)C)cc1 | inactive | –
OC12N=C(c3ccccc3)SC1Cc1cc(Cl)ccc12 (stereo unspecified) | inactive | –
CN(C)C(=O)C1(N2CCCCC2)CCN(CC[C@@]2(c3ccc(Cl)c(Cl)c3)CN(C(=O)c3ccccc3)CCO2)CC1 | – | 88.3 µM (active)
O=CCCCC=O | inactive | –
NCc1cccc(C2CCN(C(=O)c3ccc(C#Cc4ccccc4F)o3)CC2)c1 | inactive | –
COc1cccc([C@H](O)C2CCN(CCc3ccc(F)cc3)CC2)c1OC | inactive | –
CC(C)(C)c1csc(-c2cc3cc(OCc4ccccc4CC(=O)O)ccc3o2)n1 | – | 77.2 µM (active)
O=c1[nH]sc2ccccc12 | inactive | –
O=c1c(-c2ccc(O)cc2)coc2cc(O)cc(O)c12 | inactive | –
CCCCCCCC[Si](OCC)(OCC)OCC | inactive | –
CCCCOC(=O)CC(CC(=O)OCCCC)(OC(C)=O)C(=O)OCCCC | inactive | –
CCCCCCCCN(C)CCCCCCCC | inactive | –
CC[C@H](NC(=O)c1cc(F)ccc1NS(=O)(=O)c1cccc2cccnc12)c1ccccc1 | – | 47.8 µM (active)
CCCCCCCCCCCC[N+](C)(C)C | inactive | –
O=C1CCC(C2CCCCC2)CC1 | inactive | –
O=C1c2ccccc2C(=O)N1CCc1noc(-c2ccc(CN3CCCCCC3)s2)n1 | inactive | –
CC1=CC(=O)/C(=C(/C)O)C(=O)O1 | inactive | –
CCO[Si](CCCNC(N)=O)(OCC)OCC | inactive | –

Read-out: growth arrest and DNA damage 45 (GADD45G), GADD45G (gene 10912)
Assay: LTEA_HepaRG_GADD45G: Life Technologies and Expression Analysis (LTEA) Assay for growth arrest and DNA damage 45 (GADD45G) using HepaRG (AID 2283499)
Details: mRNA level, 48 h; actives raise or lower the signal
Outline: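 Differentiated human HepaRG cells in serum-free induction medium were exposed for 48 h to 8 half-log concentrations up to 100 uM in 0.5% DMSO, in duplicate. GADD45G mRNA was measured by TaqMan qRT-PCR, normalised to ACTB, GAPDH and POLR2A, and fitted bidirectionally against DMSO.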

Compound | outcome | AC50
c1ccc2n[nH]nc2c1 | inactive | –
Cc1oc2c(NC(=O)c3c(Cl)cccc3Cl)cccc2c1C(C)(C)O | inactive | –
Cc1cc(F)ccc1-c1cc(N2CC[C@@H](O)[C@H]2CO)ncc1N(C)C(=O)C(C)(C)c1cc(C(F)(F)F)cc(C(F)(F)F)c1 | – | 20.1 µM (active)
CC(C)(c1cc(Br)c(O)c(Br)c1)c1cc(Br)c(O)c(Br)c1 | inactive | –
CN1C(=O)N(c2ccccc2Br)Cc2cnc(Nc3ccc4c(c3)OCC(CO)O4)nc21 (stereo unspecified) | – | 66.6 µM (active)
CCOC(=O)O[C@H](C)OC(=O)c1ccc2c(c1)cc(C(=O)NC1CCN(C(C)C)CC1)n2Cc1cc(-c2ccc(Cl)s2)on1 | inactive | –
CCCCCCCCOC(=O)c1cc(O)c(O)c(O)c1 | inactive | –
CN(C)c1ccc(C(=C2C=CC(=[N+](C)C)C=C2)c2ccc(N(C)C)cc2)cc1 | – | 11.7 µM (active)
COc1ccc2cc(S(=O)(=O)N[C@H](CC(=O)N[C@H](Cc3ccc(CN4[C@H](C)CCC[C@@H]4C)cc3)C(=O)N(C)C(C)C)c3ccc4c(c3)OCO4)ccc2c1 | inactive | –
CCN(Cc1cccc(S(=O)(=O)O)c1)c1ccc(C(=C2C=CC(=[N+](CC)Cc3cccc(S(=O)(=O)O)c3)C=C2)c2ccccc2S(=O)(=O)[O-])cc1 | inactive | –
Oc1ccc2ccccc2c1 | inactive | –
Clc1cc(Cl)c2c(c1)N=C1CCCCCN1C2 | inactive | –
CC(C)(O)c1ccc(CNC(=O)c2cccnc2Oc2ccc3nonc3c2)cc1 | inactive | –
O=C(O)Cn1c(=O)n(Cc2ccc(Br)cc2F)c(=O)c2ccc(Cl)cc21 | inactive | –
CC/C(=C(/CC)c1ccc(O)cc1)c1ccc(O)cc1 | – | 71.7 µM (active)
COc1cc(C(=O)NC2CCN(C)CC2)ccc1Nc1ncc2c(n1)N(C1CCCC1)CC(F)(F)C(=O)N2C | – | 85.6 µM (active)
CCN(CC)C(=O)c1cc(S(=O)(=O)Cc2ccccc2)c(N2CCC(c3ccccc3)CC2)cc1N(CC)CCN(C)C | – | 20.5 µM (active)
CC[C@@H]1C[C@H](N(Cc2cc(C(F)(F)F)cc(C(F)(F)F)c2)C(C)=O)c2cc(C(F)(F)F)ccc2N1C(=O)OC(C)C | inactive | –
c1ccc2ccccc2c1 | inactive | –

Compound | outcome | AC50
CCCCCCCCCCCO | inactive | –
Cc1ccc(C(C)C)cc1 | inactive | –
OC12N=C(c3ccccc3)SC1Cc1cc(Cl)ccc12 (stereo unspecified) | – | 2.05 µM (active)
CN(C)C(=O)C1(N2CCCCC2)CCN(CC[C@@]2(c3ccc(Cl)c(Cl)c3)CN(C(=O)c3ccccc3)CCO2)CC1 | – | 37.8 µM (active)
O=CCCCC=O | inactive | –
NCc1cccc(C2CCN(C(=O)c3ccc(C#Cc4ccccc4F)o3)CC2)c1 | inactive | –
COc1cccc([C@H](O)C2CCN(CCc3ccc(F)cc3)CC2)c1OC | – | 69.1 µM (active)
CC(C)(C)c1csc(-c2cc3cc(OCc4ccccc4CC(=O)O)ccc3o2)n1 | – | 12.1 µM (active)
O=c1[nH]sc2ccccc12 | inactive | –
O=c1c(-c2ccc(O)cc2)coc2cc(O)cc(O)c12 | inactive | –
CCCCCCCC[Si](OCC)(OCC)OCC | inactive | –
CCCCOC(=O)CC(CC(=O)OCCCC)(OC(C)=O)C(=O)OCCCC | inactive | –
CCCCCCCCN(C)CCCCCCCC | inactive | –
CC[C@H](NC(=O)c1cc(F)ccc1NS(=O)(=O)c1cccc2cccnc12)c1ccccc1 | inactive | –
CCCCCCCCCCCC[N+](C)(C)C | – | 78 µM (active)
O=C1CCC(C2CCCCC2)CC1 | inactive | –
O=C1c2ccccc2C(=O)N1CCc1noc(-c2ccc(CN3CCCCCC3)s2)n1 | inactive | –
CC1=CC(=O)/C(=C(/C)O)C(=O)O1 | inactive | –
CCO[Si](CCCNC(N)=O)(OCC)OCC | inactive | –
